# Measurements from PubChem BioAssay (Tox21).
# Where “and” joins values, the source holds several entries; their conditions need not be identical. Equal values may be shown once. Inconclusive results are not listed. A call without a number means that no potency is given here. Calls of active or inactive are those of the source. Unless noted, calls follow the shape of the dose curve; as a rule, active = well fitted curve in the direction sought with a large enough effect in the repeat runs; inconclusive = weak or mixed curves; inactive = no such curve, though single readings can be large; an effect the other way counts as inactive or inconclusive.
# How the values were obtained:
# [1] = biological target: Acetylcholinesterase (Homo sapiens) (UniProt P22303); assay: Acetylcholinesterase (AChE) small molecule antagonists: enzyme-based qHTS assay (AID 1347397; calls by dose curve; also: nearly all actives have a fitted effect of over 55% in size); conditions: Potency: AChE enzyme activity inhibition
# In short: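 Colorimetric DTNB readout of acetylthiocholine hydrolysis, 10 min at room temperature, after 30 min room-temperature exposure of 50 mU/mL recombinant human enzyme to compound; DMSO vehicle control.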
# [2] = biological target: Acetylcholinesterase (Homo sapiens) (UniProt P22303); assay: Acetylcholinesterase (AChE) small molecule antagonists: fluorescence cell-based qHTS assay (AID 1347398; calls by dose curve; also: nearly all actives have a fitted effect of over 50% in size); conditions: Potency: AChE activity
# In short: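 Cellular AChE activity read as thiocholine from acetylthiocholine hydrolysis, detected by Thiolite Green fluorescence at 490/520 nm after 40 min at room temperature. Compounds were pre-incubated 30 min at 37 C on adherent SH-SY5Y cells.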
# [3] = biological target: Acetylcholinesterase (Homo sapiens) (UniProt P22303); assay: Acetylcholinesterase (AChE) small molecule antagonists: enzyme-based qHTS assay with human liver microsomes (AID 1347399; calls by dose curve; also: nearly all actives have a fitted effect of over 60% in size); conditions: Potency: qHTS inhibition
# In short: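 Recombinant human AChE (50 mU/mL in the enzyme mix) and human liver microsomes (0.25 mg/mL final) were preincubated with compound and NADPH (0.25 mg/mL final) for 30 min at 37 C. Acetylthiocholine/DTNB was then added; thiocholine was read colorimetrically after 10 min at room temperature.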
# [4] = biological target: Cytochrome P450 2D6 (Homo sapiens) (UniProt P10635); assay: Cytochrome P450 Family 2 Subfamily D Member 6 (CYP2D6) small molecule antagonists: luciferase reporter qHTS assay (AID 1671196); also: nearly all actives have a fitted effect of over 50% in size
# In short: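 Test chemicals meet CYP2D6 plus proluciferin substrate (10 min, RT); NADPH regenerating solution then drives turnover for 1 h. Detection reagent halts the reaction; luminescence measured after 20 min.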
# [5] = biological target: Cytochrome P450 2C19 (Homo sapiens) (UniProt P33261); assay: Cytochrome P450 Family 2 Subfamily C Member 19 (CYP2C19) small molecule antagonists: luciferase reporter qHTS assay (AID 1671197); also: nearly all actives have a fitted effect of over 65% in size
# In short: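 First, compounds are pinned into enzyme-substrate mix and held 10 min at room temperature. Second, NADPH regeneration solution is added and plates incubate 1 h at 37C. Third, detection reagent is added and luminescence read after 20 min.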
# [6] = biological target: Cytochrome P450 2C9 (Homo sapiens) (UniProt P11712); assay: Cytochrome P450 Family 2 Subfamily C Member 9 (CYP2C9) small molecule antagonists: luciferase reporter qHTS assay (AID 1671198); also: nearly all actives have a fitted effect of over 50% in size
# In short: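 Enzyme-substrate mix preincubated with compound 10 min at room temperature; reaction started with NADPH regeneration solution, 1 h 37C. Luminescent luciferin product read after 20 min detection reagent.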
# [7] = biological target: Cytochrome P450 1A2 (Homo sapiens) (UniProt P05177); assay: Cytochrome P450 Family 1 Subfamily A Member 2 (CYP1A2) small molecule antagonists: luciferase reporter qHTS assay (AID 1671199); also: nearly all actives have a fitted effect of over 50% in size
# In short: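 Steps: enzyme-substrate mix dispensed; test compounds and furafylline control pinned in; 10 min room temperature; NADPH regeneration solution added, 1 h; reaction stopped with luciferin detection reagent; luminescence read after 20 min.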
# [8] = biological target: Voltage-gated inwardly rectifying potassium channel KCNH2 (Homo sapiens) (UniProt Q12809); assay: Human Ether-a-go-go-Related Gene (hERG) channel small molecule antagonists: fluorescence cell-based qHTS assay (AID 1671200); also: nearly all actives have a fitted effect of over 50% in size
# In short: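 Kinetic two-minute fluorescence traces, sampled at 1 s, were collected following thallium stimulus of U2OS cells (1000 per well) that had been cultured overnight at 37 C and loaded with FluxOR II.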
# [9] = biological target: Cytochrome P450 3A4 (Homo sapiens) (UniProt P08684); assay: Cytochrome P450 Family 3 Subfamily A Member 4 (CYP3A4) small molecule antagonists: luciferase reporter qHTS assay (AID 1671201); also: nearly all actives have a fitted effect of over 50% in size
# In short: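 Proluciferin-to-luciferin conversion by CYP3A4, NADPH-regenerated, 1 h RT; luminescence read as RLU. Ketoconazole as control.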
# Potency is read from the fitted curve at half-maximal effect.
# Cytochrome P450 3A4 (Homo sapiens), sequence (P08684 whole entry, looked up): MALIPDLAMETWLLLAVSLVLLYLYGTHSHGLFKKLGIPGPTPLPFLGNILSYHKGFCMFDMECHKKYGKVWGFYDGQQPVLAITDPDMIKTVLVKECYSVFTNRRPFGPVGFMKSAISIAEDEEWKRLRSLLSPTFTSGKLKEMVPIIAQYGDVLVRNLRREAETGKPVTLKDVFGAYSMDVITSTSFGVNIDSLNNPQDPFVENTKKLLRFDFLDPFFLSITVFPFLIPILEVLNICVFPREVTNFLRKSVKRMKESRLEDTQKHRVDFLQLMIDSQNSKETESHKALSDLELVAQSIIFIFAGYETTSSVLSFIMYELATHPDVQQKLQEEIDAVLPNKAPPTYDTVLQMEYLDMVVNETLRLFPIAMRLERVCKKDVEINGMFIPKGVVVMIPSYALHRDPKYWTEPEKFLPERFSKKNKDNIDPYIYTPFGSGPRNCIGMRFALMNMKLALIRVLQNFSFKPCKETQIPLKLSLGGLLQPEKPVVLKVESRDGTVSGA
# Voltage-gated inwardly rectifying potassium channel KCNH2 (Homo sapiens), sequence (Q12809 whole entry, looked up): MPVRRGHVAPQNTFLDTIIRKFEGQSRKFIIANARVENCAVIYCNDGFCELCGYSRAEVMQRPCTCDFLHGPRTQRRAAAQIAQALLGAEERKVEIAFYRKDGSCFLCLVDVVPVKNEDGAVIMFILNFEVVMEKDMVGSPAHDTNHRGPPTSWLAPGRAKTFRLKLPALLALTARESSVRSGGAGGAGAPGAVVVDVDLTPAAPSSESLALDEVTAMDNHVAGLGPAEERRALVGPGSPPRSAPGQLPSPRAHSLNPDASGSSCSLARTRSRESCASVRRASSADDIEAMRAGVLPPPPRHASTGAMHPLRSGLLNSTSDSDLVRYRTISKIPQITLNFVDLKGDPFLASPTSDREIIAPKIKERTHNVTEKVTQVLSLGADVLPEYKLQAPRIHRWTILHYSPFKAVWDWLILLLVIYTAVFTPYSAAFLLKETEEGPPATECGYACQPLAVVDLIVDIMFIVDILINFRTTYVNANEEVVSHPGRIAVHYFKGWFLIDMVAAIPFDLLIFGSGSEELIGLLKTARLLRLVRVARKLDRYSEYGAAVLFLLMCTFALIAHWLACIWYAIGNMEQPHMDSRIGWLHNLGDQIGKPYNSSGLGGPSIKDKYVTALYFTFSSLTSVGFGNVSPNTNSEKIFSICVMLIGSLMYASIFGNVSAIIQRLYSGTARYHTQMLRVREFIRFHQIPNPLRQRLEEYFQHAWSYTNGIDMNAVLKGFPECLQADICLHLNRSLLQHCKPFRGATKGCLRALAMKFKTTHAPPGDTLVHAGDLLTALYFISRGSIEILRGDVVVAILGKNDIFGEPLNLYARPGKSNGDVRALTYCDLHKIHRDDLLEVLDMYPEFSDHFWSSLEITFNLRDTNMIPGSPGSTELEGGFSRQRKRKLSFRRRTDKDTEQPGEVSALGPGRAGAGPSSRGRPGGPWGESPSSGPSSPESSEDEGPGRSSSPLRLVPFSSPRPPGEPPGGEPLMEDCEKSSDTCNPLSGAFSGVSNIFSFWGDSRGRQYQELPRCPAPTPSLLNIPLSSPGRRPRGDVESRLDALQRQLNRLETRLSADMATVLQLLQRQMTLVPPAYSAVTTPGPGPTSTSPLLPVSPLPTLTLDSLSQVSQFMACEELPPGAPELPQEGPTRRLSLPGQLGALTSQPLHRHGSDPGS
# Acetylcholinesterase (Homo sapiens), sequence (P22303 whole entry, looked up): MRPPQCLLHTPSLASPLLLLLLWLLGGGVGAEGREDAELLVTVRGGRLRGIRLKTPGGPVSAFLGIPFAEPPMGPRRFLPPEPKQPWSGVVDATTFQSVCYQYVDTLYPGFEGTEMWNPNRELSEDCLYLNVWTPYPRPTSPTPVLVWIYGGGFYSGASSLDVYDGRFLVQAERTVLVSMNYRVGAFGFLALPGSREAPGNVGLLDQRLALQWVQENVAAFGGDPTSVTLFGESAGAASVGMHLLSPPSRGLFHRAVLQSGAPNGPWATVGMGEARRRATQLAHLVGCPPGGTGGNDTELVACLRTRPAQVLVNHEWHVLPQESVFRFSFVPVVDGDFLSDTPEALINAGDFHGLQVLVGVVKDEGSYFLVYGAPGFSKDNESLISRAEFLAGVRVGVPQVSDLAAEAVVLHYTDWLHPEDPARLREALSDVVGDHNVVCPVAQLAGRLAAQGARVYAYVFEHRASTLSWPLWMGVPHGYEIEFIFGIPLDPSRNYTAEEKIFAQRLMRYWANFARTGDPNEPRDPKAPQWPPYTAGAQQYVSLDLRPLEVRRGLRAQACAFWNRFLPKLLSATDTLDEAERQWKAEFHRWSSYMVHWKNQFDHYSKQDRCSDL
# Cytochrome P450 1A2 (Homo sapiens), sequence (P05177 whole entry, looked up): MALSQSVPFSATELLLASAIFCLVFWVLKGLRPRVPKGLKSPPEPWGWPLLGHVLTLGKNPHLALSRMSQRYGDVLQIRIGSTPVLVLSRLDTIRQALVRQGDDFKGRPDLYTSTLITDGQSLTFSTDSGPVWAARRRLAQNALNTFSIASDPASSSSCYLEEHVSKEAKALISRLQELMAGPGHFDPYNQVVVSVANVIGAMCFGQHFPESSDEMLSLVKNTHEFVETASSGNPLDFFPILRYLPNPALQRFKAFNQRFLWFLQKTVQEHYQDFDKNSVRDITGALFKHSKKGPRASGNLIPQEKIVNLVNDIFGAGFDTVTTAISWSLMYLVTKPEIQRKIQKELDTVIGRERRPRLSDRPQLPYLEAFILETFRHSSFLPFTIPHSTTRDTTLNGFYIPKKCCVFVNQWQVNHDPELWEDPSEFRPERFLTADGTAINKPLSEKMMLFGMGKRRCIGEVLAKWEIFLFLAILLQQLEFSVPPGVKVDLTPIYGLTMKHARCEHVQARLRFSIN
# Cytochrome P450 2D6 (Homo sapiens), sequence (P10635 whole entry, looked up): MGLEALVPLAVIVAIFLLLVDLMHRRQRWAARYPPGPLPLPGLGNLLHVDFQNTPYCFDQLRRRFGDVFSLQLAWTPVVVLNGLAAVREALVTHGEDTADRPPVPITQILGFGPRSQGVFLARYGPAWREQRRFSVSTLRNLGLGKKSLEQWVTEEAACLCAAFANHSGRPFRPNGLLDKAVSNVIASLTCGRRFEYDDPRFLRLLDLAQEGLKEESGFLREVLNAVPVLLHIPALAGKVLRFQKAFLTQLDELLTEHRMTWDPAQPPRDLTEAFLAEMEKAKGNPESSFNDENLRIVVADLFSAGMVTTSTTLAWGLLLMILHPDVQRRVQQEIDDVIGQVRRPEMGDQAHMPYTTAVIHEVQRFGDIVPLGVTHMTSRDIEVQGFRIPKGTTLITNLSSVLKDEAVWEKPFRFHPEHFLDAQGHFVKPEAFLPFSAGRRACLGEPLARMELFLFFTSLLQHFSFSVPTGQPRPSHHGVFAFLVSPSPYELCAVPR
# Cytochrome P450 2C9 (Homo sapiens), sequence (P11712 whole entry, looked up): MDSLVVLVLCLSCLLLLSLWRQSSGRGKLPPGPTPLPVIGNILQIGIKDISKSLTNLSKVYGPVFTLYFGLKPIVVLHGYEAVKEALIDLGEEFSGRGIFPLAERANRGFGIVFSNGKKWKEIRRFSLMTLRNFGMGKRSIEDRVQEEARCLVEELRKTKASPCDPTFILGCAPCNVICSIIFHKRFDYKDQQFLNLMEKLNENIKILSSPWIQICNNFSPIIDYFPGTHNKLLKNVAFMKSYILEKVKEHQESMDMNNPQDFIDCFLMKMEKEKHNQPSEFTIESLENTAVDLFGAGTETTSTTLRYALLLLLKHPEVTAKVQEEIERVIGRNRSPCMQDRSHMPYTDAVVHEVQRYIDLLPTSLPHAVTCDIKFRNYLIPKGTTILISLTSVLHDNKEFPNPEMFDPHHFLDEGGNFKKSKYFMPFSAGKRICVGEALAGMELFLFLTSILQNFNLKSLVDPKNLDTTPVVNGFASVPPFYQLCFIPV
# Cytochrome P450 2C19 (Homo sapiens), sequence (P33261 whole entry, looked up): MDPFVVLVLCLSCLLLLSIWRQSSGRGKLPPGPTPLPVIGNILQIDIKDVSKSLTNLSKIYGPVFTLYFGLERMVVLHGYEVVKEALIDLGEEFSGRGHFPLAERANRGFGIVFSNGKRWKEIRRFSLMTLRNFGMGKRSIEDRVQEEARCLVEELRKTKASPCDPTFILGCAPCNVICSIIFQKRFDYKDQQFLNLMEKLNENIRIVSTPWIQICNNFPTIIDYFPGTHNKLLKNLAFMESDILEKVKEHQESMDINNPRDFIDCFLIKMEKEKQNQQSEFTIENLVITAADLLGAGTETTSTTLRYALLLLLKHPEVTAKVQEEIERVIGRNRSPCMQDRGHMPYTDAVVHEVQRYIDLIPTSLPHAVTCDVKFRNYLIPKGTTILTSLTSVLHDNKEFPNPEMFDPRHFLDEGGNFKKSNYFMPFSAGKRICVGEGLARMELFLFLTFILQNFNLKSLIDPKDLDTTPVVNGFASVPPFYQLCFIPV
Compound,Potency [1],Potency [2],Potency [3],Potency [4],Potency [5],Potency [6],Potency [7],Potency [8],Potency [9]
BrCBr,inactive,inactive,inactive,inactive,inactive,inactive,inactive,inactive,inactive
Cc1ccc(CCl)cc1,inactive,inactive,inactive,inactive,inactive,inactive,inactive,inactive,inactive
c1cc[c]([Sb]([c]2ccccc2)[c]2ccccc2)cc1,inactive,inactive,inactive,inactive,17.8 µM (active),17.8 µM (active),inactive,–,–
CC(=O)O[C@H]1CC[C@@]2(C)C(=CC[C@@H]3[C@@H]2CC[C@]2(C)C(=O)CC[C@@H]32)C1,inactive,inactive,inactive,inactive,31.7 µM (active),31.7 µM (active),inactive,49 µM (active),inactive
CCOP(=O)(NC(C)C)Oc1ccc(SC)c(C)c1 (stereo not drawn),84.4 µM (active),15.9 µM (active),71 µM (active),5.02 µM (active),1.59 µM (active),11.9 µM (active),2.75 µM (active),inactive,–
N#CNC#N,inactive,inactive,inactive,inactive,inactive,inactive,inactive,inactive,inactive
C[C@]12Cc3nonc3C[C@@H]1CC[C@@H]1[C@@H]2CC[C@@]2(C)[C@H]1CC[C@]2(C)O,inactive,inactive,inactive,inactive,17.4 µM (active),24.5 µM (active),inactive,inactive,–
Clc1ccc(-c2ccc(Cl)c(Cl)c2Cl)c(Cl)c1Cl,inactive,inactive,inactive,inactive,1.91 µM (active),17 µM (active),33.9 µM (active),inactive,inactive
N#C/C=C/c1ccccc1,inactive,inactive,inactive,inactive,inactive,inactive,35.6 µM (active),inactive,inactive
CCOP(=S)(OCC)SCS(=O)(=O)CC,7.1 µM (active),2.52 µM (active),12.6 µM (active),39.9 µM (active),5.64 µM (active),12.6 µM (active),35.6 µM (active),inactive,7.96 µM (active)
O=C(O)c1cc[c]([Hg][Cl])cc1,inactive,71 µM (active),inactive,12.6 µM (active),7.1 µM (active),4.48 µM (active),17.8 µM (active),inactive,8.94 µM (active)
CCOC(=O)C1(c2ccccc2)CCN(CCC(C#N)(c2ccccc2)c2ccccc2)CC1,inactive,inactive,inactive,4.9 µM (active),9.77 µM (active),3.09 µM (active),inactive,0.601 µM (active),inactive
BrC(Br)Br,inactive,inactive,inactive,25.2 µM (active),inactive,inactive,44.8 µM (active),inactive,–
C[As+](C)(C)CC(=O)[O-],inactive,inactive,inactive,inactive,inactive,inactive,inactive,inactive,inactive
O=C/C(Cl)=C(/Cl)C(=O)O,inactive,inactive,inactive,inactive,inactive,inactive,inactive,inactive,inactive
ClC1=C(Cl)[C@]2(Cl)[C@@H]3[C@@H](Cl)[C@@H](Cl)C[C@@H]3[C@@]1(Cl)C2(Cl)Cl,inactive,inactive,inactive,inactive,inactive,inactive,inactive,inactive,inactive
CC1(C)CC/C(=C/c2ccc(Cl)cc2)C1(O)Cn1cncn1 (stereo not drawn),inactive,inactive,inactive,12.6 µM (active),0.223 µM (active),1.12 µM (active),35.4 µM (active),inactive,–
COc1ccc(N)cc1N,inactive,inactive,inactive,10.3 µM (active) and 17.1 µM (active),732 nM (active) and 3.83 µM (active),41.2 µM (active) and 24.2 µM (active),6.53 µM (active) and 38.3 µM (active),inactive,11.6 µM (active)
CCCN(CC)CC1COC2(CCC(C(C)(C)C)CC2)O1 (stereo not drawn),inactive,inactive,inactive,12.6 µM (active),11.2 µM (active),–,–,–,–
CCCCOP(=O)(CCCC)OCCCC,inactive,inactive,inactive,inactive,11.2 µM (active),31.7 µM (active),31.7 µM (active),inactive,–
Clc1ccc(C(Cl)(Cl)Cl)c(Cl)c1,inactive,inactive,inactive,31.9 µM (active),80.2 µM (active),inactive,–,–,–
CN(C)C1CSSSC1,inactive,inactive,inactive,39.9 µM (active),35.6 µM (active),28.3 µM (active),63.3 µM (active),inactive,inactive

Compound,Potency [1],Potency [2],Potency [3],Potency [4],Potency [5],Potency [6],Potency [7],Potency [8],Potency [9]
CC(C)C(=O)Cl,inactive,inactive,inactive,inactive,inactive,inactive,inactive,inactive,inactive
N#Cc1ccc(O)cc1,inactive,inactive,inactive,inactive,89.4 µM (active),inactive,inactive,inactive,inactive
Oc1c(Br)c(Br)c(Br)c(Br)c1Br,inactive,inactive,inactive,inactive,inactive,35.8 µM (active),56.8 µM (active),inactive,inactive
Oc1ccccc1Br,inactive,inactive,inactive,inactive,inactive,inactive,inactive,inactive,inactive
Nc1ccccc1C(=O)OC/C=C/c1ccccc1,inactive,inactive,inactive,–,–,–,–,–,–
CNC(C)Cc1ccc2c(c1)OCO2 (stereo not drawn),inactive,inactive,inactive,0.491 µM (active),inactive,inactive,inactive,inactive,inactive
CCOCn1c(-c2ccc(Cl)cc2)c(C#N)c(Br)c1C(F)(F)F,inactive,inactive,inactive,35.6 µM (active),4.48 µM (active),8.94 µM (active),0.633 µM (active),–,–
COc1cc(C=O)cc2c1[C@H](COC(N)=O)[C@]1(OC(C)=O)ON2C[C@H]2[C@@H]1N2C(C)=O,inactive,inactive,inactive,inactive,inactive,inactive,inactive,inactive,inactive
ClC(Cl)=C(c1ccc(Cl)cc1)c1ccc(Cl)cc1,inactive,inactive,inactive,inactive,409 nM (active) and 710 nM (active),14.5 µM (active) and 12.6 µM (active),5.78 µM (active) and 5.64 µM (active),39.9 µM (active) and 49 µM (active),inactive
C[C@]12CC[C@H](O)C[C@H]1CC[C@@H]1[C@@H]2C[C@@H](O)[C@]2(C)[C@@H](C3=CC(=O)OC3)CC[C@]12O,inactive,inactive,inactive,inactive,inactive,inactive,inactive,inactive,inactive
OC(c1ccc(Cl)cc1)(c1ccc(Cl)cc1)C(Cl)(Cl)Cl,inactive,inactive,inactive,31.7 µM (active),0.0564 µM (active),5.03 µM (active),14.2 µM (active),24.5 µM (active),inactive
Nc1ccc(Sc2ccc(N)cc2)cc1,inactive,inactive,inactive,31.7 µM (active),5.03 µM (active),1.23 µM (active),35.6 µM (active),inactive,–
C=CC(=O)OCC(COC(=O)C=C)(COC(=O)C=C)COC(=O)C=C,inactive,inactive,inactive,28.3 µM (active),17.8 µM (active),14.2 µM (active),inactive,inactive,1.26 µM (active)
COC(=O)N(C(=O)N1COC2(C(=O)OC)Cc3cc(Cl)ccc3C2=N1)c1ccc(OC(F)(F)F)cc1 (stereo not drawn),inactive,inactive,inactive,inactive,0.195 µM (active),4.9 µM (active),inactive,inactive,5.49 µM (active)
CCc1nn(C)c(C(=O)NCc2ccc(C(C)(C)C)cc2)c1Cl,inactive,inactive,inactive,63.3 µM (active),6.33 µM (active),17.8 µM (active),22.4 µM (active),21.9 µM (active),inactive
CCC(C)c1cc([N+](=O)[O-])cc([N+](=O)[O-])c1OC(=O)C=C(C)C (stereo not drawn),inactive,inactive,inactive,inactive,35.6 µM (active),35.6 µM (active),35.6 µM (active),–,inactive
CC1(c2ccc(Oc3ccccc3)cc2)OC(=O)N(Nc2ccccc2)C1=O (stereo not drawn),inactive,inactive,inactive,inactive,12.7 µM (active),8.99 µM (active),35.8 µM (active),–,11.3 µM (active)
O=C(CCl)Nc1ccccc1,inactive,inactive,inactive,39.9 µM (active),inactive,inactive,–,inactive,inactive
O=c1oc2ccccc2c(O)c1Cc1c(O)c2ccccc2oc1=O,inactive,inactive,inactive,inactive,inactive,–,24.5 µM (active),inactive,inactive
CC(C)(C)OO,inactive,inactive,inactive,inactive,inactive,inactive,–,inactive,inactive
O=[N+]([O-])c1cc(Cl)ccc1Cl,inactive,inactive,inactive,inactive,inactive,inactive,–,inactive,inactive
